Test results taken from PubChem BioAssay (NCI).
The panel holds about 79,000 compounds, 15% with a hit somewhere; the sample as a whole holds those more often. The source made the active and inactive calls. No stated cut-off is given here; in the data, active means growth inhibition above about 70%; inactive means the rest.

How the values were obtained:
[1] = NCI Yeast Anticancer Drug Screen. Data for the rad52 strain (AID 147);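 further: 0% = growth of vehicle-treated control cultures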; conditions: S. cerevisiae rad52 mutant growth inhibition, hits give high values
How it was run: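 Measured: yeast growth inhibition. System: strain with a defined DNA damage repair alteration. Reference: vehicle-treated control cultures.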

[2] = NCI Yeast Anticancer Drug Screen. Data for the rad50EPP+ strain (AID 151);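 further: 0% = growth of vehicle-treated control cultures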; conditions: S. cerevisiae rad50 mutant strain, hits give high values
How it was run: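 One strain with a rad50 alteration (rad50EPP+) was compound-treated, its growth then compared to that of vehicle controls.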

[3] = NCI Yeast Anticancer Drug Screen. Data for the mgt1 strain (AID 153); conditions: S. cerevisiae mgt1 mutant growth inhibition, hits give high values
How it was run: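 After exposure of the mgt1 yeast mutant to compound, growth was measured and reported as inhibition compared with vehicle controls.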

[4] = NCI Yeast Anticancer Drug Screen. Data for the rad50 strain (AID 155);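 further: 0% = growth of vehicle-only cultures of the same strain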; conditions: S. cerevisiae rad50 strain growth inhibition, hits give high values
How it was run: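 A DNA repair-deficient yeast mutant serves as the test organism; compound-induced growth inhibition is calculated against vehicle-treated cells.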

[5] = NCI Yeast Anticancer Drug Screen. Data for the mec2-1 strain (AID 157); conditions: S. cerevisiae mec2-1 strain, hits give high values
How it was run: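 Test agents were screened against the mec2-1 yeast strain, with defined DNA repair or cell cycle alteration. Growth was scored as inhibition against vehicle-only controls.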

[6] = NCI Yeast Anticancer Drug Screen. Data for the rad14 strain (AID 159);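 further: 0% = growth of vehicle-treated control cultures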; conditions: S. cerevisiae rad14 strain growth inhibition, hits give high values
How it was run: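 Vehicle-treated cultures served as the baseline for growth inhibition of a DNA repair-mutant yeast strain exposed to each compound.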

[7] = NCI Yeast Anticancer Drug Screen. Data for the sgs1 mgt1 strain (AID 161);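 further: 0% = growth of cultures given vehicle only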; conditions: S. cerevisiae sgs1 mgt1 strain, hits give high values
How it was run: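 Read-out: growth inhibition vs vehicle controls. Cells: mutant yeast strain deficient in DNA damage repair.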

[8] = NCI Yeast Anticancer Drug Screen. Data for the CLN2oe strain (AID 163);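 further: 0% = growth of vehicle-only control cultures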; conditions: S. cerevisiae CLN2oe strain, hits give high values
How it was run: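 Here, growth inhibition in a cell-cycle-altered yeast strain after compound exposure was quantified against vehicle control growth.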

[9] = NCI Yeast Anticancer Drug Screen. Data for the cln2 rad14 strain (AID 165);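 further: 0% = growth equal to vehicle treated cultures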; conditions: S. cerevisiae cln2 rad14 strain, hits give high values
How it was run: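 Growth of compound-exposed yeast (cln2 rad14 genotype) measured and expressed as inhibition relative to vehicle.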

[10] = NCI Yeast Anticancer Drug Screen. Data for the bub3 strain (AID 167); conditions: S. cerevisiae bub3 mutant strain, hits give high values
How it was run: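 Inhibition values come from growth of compound-treated mutant yeast normalised to vehicle-treated controls.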

[11] = NCI Yeast Anticancer Drug Screen. Data for the wt2 strain (AID 169);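 further: 0% = growth of vehicle-treated yeast cultures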; conditions: S. cerevisiae wt2 strain growth inhibition, hits give high values
How it was run: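 Genetically defined yeast strains from a DNA-repair/cell-cycle panel were used. Compound-exposed yeast growth was measured, and the inhibition was calculated relative to vehicle treatment.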

[12] = NCI Yeast Anticancer Drug Screen. Data for the mlh1 strain (AID 171);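 further: 0% = growth of vehicle-treated control cultures of the same strain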; conditions: S. cerevisiae mlh1 strain growth inhibition, hits give high values
How it was run: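 Here the genetically defined yeast mutant is grown with each compound, and the extent to which its growth falls below that of vehicle-exposed cells is reported.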

[13] = NCI Yeast Anticancer Drug Screen. Data for the sgs1 strain (AID 173);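 further: 0% = growth of vehicle-only control cultures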; conditions: S. cerevisiae sgs1 mutant, hits give high values
How it was run: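 Relative growth inhibition, referenced to vehicle, was determined in a yeast strain with a defined alteration affecting DNA damage repair or cell cycle control after compound exposure.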

[14] = NCI Yeast Anticancer Drug Screen. Data for the mlh1 rad18 strain (AID 175); conditions: S. cerevisiae mlh1 rad18 strain growth inhibition, hits give high values
How it was run: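 In this whole-cell yeast screen, a strain with altered DNA damage repair is challenged with compound, and its growth is measured against matched vehicle-treated controls.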

[15] = NCI Yeast Anticancer Drug Screen. Data for the rad18 strain (AID 177); conditions: S. cerevisiae rad18 mutant growth inhibition, hits give high values
How it was run: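 Screen uses a yeast strain with a defined lesion in DNA damage repair; compound effect is read as loss of growth compared to untreated vehicle cultures.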

[16] = NCI Yeast Anticancer Drug Screen. Data for the wt1 strain (AID 149);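 further: 0% = growth of vehicle-treated wt1 cultures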; conditions: S. cerevisiae wt1 strain (SPY 50644) growth inhibition, hits give high values
How it was run: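 Vehicle-normalised growth inhibition; strain wt1; compound exposure.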

[17] = at 5.0 µM (retest, dose inferred, filed as 0.5)
[18] = at 50.0 µM (retest, dose inferred, filed as 5.0)

Measured: growth inhibition

CCCCCCCN(CCCCCCC)CC(=O)c1ccc2cc(Cl)c3ccccc3c2c1
inactive: [1]; at 1.2 µM 3% | [1]; at 3.7 µM 19% | [2]; at 1.2 µM -5% | [2]; at 3.7 µM 0% | [2]; at 11.0 µM 29% | [2]; at 33.0 µM 58% | [3]; at 1.2 µM 5% | [3]; at 3.7 µM 19% | [4]; at 1.2 µM 2% | [4]; at 3.7 µM 28% | [4]; [17] 39% | [5]; at 1.2 µM 1% | [5]; at 3.7 µM 0% | [5]; [17] 26% | [6]; at 1.2 µM 36% | [6]; at 3.7 µM 50% | [7]; [17] 60% | [8]; at 1.2 µM 1% | [8]; at 3.7 µM 22% | [9]; [17] 14% | [10]; at 1.2 µM 9% | [10]; at 3.7 µM 24% | [10]; [17] 26% | [11]; at 1.2 µM 32% | [11]; at 3.7 µM 64% | [12]; at 1.2 µM -9% | [12]; at 3.7 µM 40% | [13]; at 1.2 µM 5% | [13]; at 3.7 µM 26% | [14]; [17] 25% | [15]; at 1.2 µM -9% | [15]; at 3.7 µM 19%
active: [1]; at 11.0 µM 98% | [1]; at 33.0 µM 96% | [1]; at 100.0 µM 92% | [2]; at 100.0 µM 94% | [3]; at 11.0 µM 98% | [3]; at 33.0 µM 98% | [3]; at 100.0 µM 95% | [4]; at 11.0 µM 98% | [4]; at 33.0 µM 97% | [4]; [18] 93% | [4]; at 50.0 µM 99.3% | [4]; at 100.0 µM 92% | [5]; at 11.0 µM 78% | [5]; at 33.0 µM 98% | [5]; [18] 96% | [5]; at 50.0 µM 99.4% | [5]; at 100.0 µM 96% | [6]; at 11.0 µM 98% | [6]; at 33.0 µM 97% | [6]; at 100.0 µM 95% | [7]; [18] 96% | [7]; at 50.0 µM 99.2% | [8]; at 11.0 µM 98% | [8]; at 33.0 µM 97% | [8]; at 100.0 µM 92% | [9]; [18] 93% | [9]; at 50.0 µM 98.5% | [10]; at 11.0 µM 98% | [10]; at 33.0 µM 97% | [10]; [18] 95% | [10]; at 50.0 µM 98.2% | [10]; at 100.0 µM 94% | [11]; at 11.0 µM 98% | [11]; at 33.0 µM 97% | [11]; at 100.0 µM 95% | [12]; at 11.0 µM 98% | [12]; at 33.0 µM 97% | [12]; at 100.0 µM 93% | [13]; at 11.0 µM 98% | [13]; at 33.0 µM 97% | [13]; at 100.0 µM 93% | [14]; [18] 94% | [14]; at 50.0 µM 99.5% | [15]; at 11.0 µM 98% | [15]; at 33.0 µM 97% | [15]; at 100.0 µM 93%

Cc1nc2sc3c(c2c(=O)o1)CCCC3
active: [10]; at 50.0 µM 72.9%
inactive: [1]; at 1.2 µM 0% | [1]; at 3.7 µM 2% | [1]; at 11.0 µM 1% | [1]; at 33.0 µM 6% | [1]; at 100.0 µM 4% | [2]; at 1.2 µM -6% | [2]; at 3.7 µM -8% | [2]; at 11.0 µM -10% | [2]; at 33.0 µM -3% | [2]; at 100.0 µM -1% | [3]; at 1.2 µM -1% | [3]; at 3.7 µM -1% | [3]; at 11.0 µM 18% | [3]; at 33.0 µM -2% | [3]; at 100.0 µM 7% | [4]; at 1.2 µM 0% | [4]; at 3.7 µM 2% | [4]; [17] 18% | [4]; at 11.0 µM -11% | [4]; at 33.0 µM 7% | [4]; [18] 10% | [4]; at 50.0 µM 4.2% | [4]; at 100.0 µM 5% | [5]; at 1.2 µM 2% | [5]; at 3.7 µM 2% | [5]; [17] 5% | [5]; at 11.0 µM 2% | [5]; at 33.0 µM 6% | [5]; [18] -4% | [5]; at 50.0 µM 25.3% | [5]; at 100.0 µM 6% | [7]; [17] -6% | [7]; [18] 14% | [7]; at 50.0 µM 26.6% | [8]; at 1.2 µM -1% | [8]; at 3.7 µM 1% | [8]; at 11.0 µM 2% | [8]; at 33.0 µM 6% | [8]; at 100.0 µM 14% | [9]; [17] 23% | [9]; [18] 3% | [9]; at 50.0 µM 4.5% | [10]; at 1.2 µM 6% | [10]; at 3.7 µM 18% | [10]; [17] 30% | [10]; at 11.0 µM 31% | [10]; at 33.0 µM 39% | [10]; [18] 51% | [10]; at 100.0 µM 28% | [11]; at 1.2 µM -1% | [11]; at 3.7 µM 1% | [11]; at 11.0 µM 1% | [11]; at 33.0 µM 3% | [11]; at 100.0 µM 4% | [13]; at 1.2 µM -2% | [13]; at 3.7 µM -4% | [13]; at 11.0 µM -2% | [13]; at 33.0 µM 1% | [13]; at 100.0 µM 2%

C1=CCN([B-](c2ccccc2)[C+]2CCCCC2)C=C1
active: [16]; at 100.0 µM 98% | [3]; at 100.0 µM 99% | [4]; at 33.0 µM 70% | [4]; [18] 86% | [4]; at 50.0 µM 98.9% | [4]; at 100.0 µM 99% | [5]; at 33.0 µM 76% | [5]; [18] 96% | [5]; at 50.0 µM 98.7% | [5]; at 100.0 µM 99% | [6]; at 100.0 µM 99% | [7]; [18] 92% | [7]; at 50.0 µM 99.2% | [8]; at 100.0 µM 95% | [10]; at 33.0 µM 80% | [10]; at 100.0 µM 97% | [11]; at 33.0 µM 94% | [11]; at 100.0 µM 98%
inactive: [16]; at 1.2 µM -1% | [16]; at 3.7 µM -2% | [16]; at 11.0 µM 1% | [16]; at 33.0 µM 64% | [2]; at 1.2 µM -3% | [2]; at 3.7 µM -4% | [2]; at 11.0 µM -3% | [2]; at 33.0 µM 2% | [2]; at 100.0 µM 22% | [3]; at 1.2 µM -2% | [3]; at 3.7 µM -1% | [3]; at 11.0 µM 0% | [3]; at 33.0 µM 44% | [4]; at 1.2 µM -3% | [4]; at 3.7 µM -49% | [4]; [17] -2% | [4]; at 11.0 µM 16% | [5]; at 1.2 µM -1% | [5]; at 3.7 µM -2% | [5]; [17] -4% | [5]; at 11.0 µM 4% | [6]; at 1.2 µM -1% | [6]; at 3.7 µM -2% | [6]; at 11.0 µM 1% | [6]; at 33.0 µM 28% | [7]; [17] -5% | [8]; at 1.2 µM -6% | [8]; at 3.7 µM -6% | [8]; at 11.0 µM 1% | [8]; at 33.0 µM 32% | [9]; [17] -1% | [9]; [18] 18% | [9]; at 50.0 µM 2.1% | [10]; at 1.2 µM 2% | [10]; at 3.7 µM -1% | [10]; [17] 1% | [10]; at 11.0 µM 4% | [10]; [18] 15% | [10]; at 50.0 µM -11.4% | [11]; at 1.2 µM -1% | [11]; at 3.7 µM 7% | [11]; at 11.0 µM 3%
